# Measured values reported in PubChem BioAssay (EPA / NIEHS).
# Several values for one entry are separate records, joined by “and”; a condition that tells them apart may be missing. Identical values can stand only once. Results filed as inconclusive are left out. Activity calls are given as the source filed them. The calls were made as follows, unless noted: active = hit-call score of the fitted dose curve at least 0.9, where 1 is the maximum; inactive = score below 0.9.
# What was measured:
# [1] = tested on: DIO1 (gene 1733); assay: CCTE_GLTED_hDIO1: CCTE's human Deiodinase 1 (DIO1) Inhibition Assay, Great Lakes Toxicology and Ecology Division (GLTED) Lab (AID 2283987; active = hit-call score of the fitted dose curve at least 0.9, where 1 is the maximum;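 also: isolated human DIO1 enzyme in a cell-free setup rather than cells; enzyme activity read as free iodide liberated from substrate via Sandell-Kolthoff colorimetry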)
# In short: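 Cell-free hDIO1 assay, triplicate plates. Absorbance of the Sandell-Kolthoff reaction reports enzyme-liberated iodide; iodinated chemicals or nitrite, iron and thiocyanate may interfere.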
# [2] = CCTE_Simmons_MITO_basal_resp_rate: CCTE's HepG2 Seahorse XF Respirometric Screening Assay at Basal Respiratory State, Simmons Lab (AID 2284001); conditions: actives raise or lower the signal
# In short: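 Readout is oxygen consumption rate after test compound injection, measured by Seahorse XF in HepG2 cells. Seven concentrations from 125 nM up to 100 uM final are tested, and activity in either direction is fitted against DMSO.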
# [3] = CCTE_Simmons_MITO_max_resp_rate: CCTE's HepG2 Seahorse XF Respirometric Screening Assay at Maximal Respiratory State [uncoupled], Simmons Lab (AID 2284002); conditions: actives raise or lower the signal
# In short: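 Maximal respiration in HepG2 cells is recorded as OCR by Seahorse XF following FCCP injection. Compounds span 125 nM–100 uM final; activity is called in either direction against DMSO.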
# [4] = CCTE_Simmons_MITO_viability: CellTiter-Glo Viability Assessment for CCTE's HepG2 Seahorse XF Respirometric Screening Assay [post-hoc], Simmons Lab (AID 2284007; active = hit-call score of the fitted dose curve at least 0.9, where 1 is the maximum)
# In short: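 Post-hoc viability check on the HepG2 respirometry plates: luciferase-based ATP signal measured once, after 90 min compound exposure spanning 125 nM–100 uM final. Activity was referenced to DMSO as baseline.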
# [5] = CCTE_Shafer_MEA_acute_spike_number: CCTE's Neural Acute Assay for Total Number of Spikes, Shafer Lab (AID 2284008);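 as to AC50: curve fitted for decrease in spike count so AC50 reflects inhibitors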
# In short: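 Cortical neurons from rat, matured to DIV 13 or 15 on microelectrode arrays, are recorded at 37 C before and during 40-min exposure to 0.03-40 uM compound. Wells need >/= 10 active electrodes.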
# [6] = CCTE_Shafer_MEA_acute_firing_rate_mean: CCTE's Neural Acute Assay for Mean Firing Rate, Shafer Lab (AID 2284009);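 also: analyzed for loss of signal so actives lower firing rate relative to DMSO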
# In short: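 Spontaneous spiking of primary rat cortical networks, DIV 13/15, 37 C. Compound 0.03-40 uM, n ≥3 wells; 40 min baseline vs 40 min treated. Endpoint fitted in loss-of-signal direction against DMSO.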
# [7] = CCTE_Harrill_HTTr_Viability_MCF7: CCTE's 6-hour Cell Viability Assessment for the High-Throughput Transcriptomics (HTTr) Platform, in MCF-7 cells cultured in DMEM + 10% fetal bovine serum, Harrill Lab (AID 2284010)
# In short: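 Eight-point concentration series, six-hour exposure. Propidium iodide exclusion imaged to assess membrane integrity as a cytotoxicity readout; bidirectional fitting was done with DMSO as negative control and activity baseline.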
# [8] = CCTE_Harrill_HTTr_Apoptosis_MCF7: CCTE's 6-hour Apoptosis Assessment for the High-Throughput Transcriptomics (HTTr) Platform, in MCF-7 cells cultured in DMEM + 10% fetal bovine serum, Harrill Lab (AID 2284011)
# In short: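 Cells are dosed with test chemicals at eight concentrations and imaged 6 hours later for caspase-3/7 activity using a green fluorogenic detection reagent. Activity is fitted in both directions against DMSO controls.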
# [9] = CCTE_Harrill_HTTr_CellCount_MCF7: CCTE's Cell Proliferation Assessment for the High-Throughput Transcriptomics (HTTr) Platform, Harrill Lab (AID 2284012; active = hit-call score of the fitted dose curve at least 0.9, where 1 is the maximum;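 also: count of Hoechst-stained nuclei per well by high-content imaging in MCF-7 cells; cells exposed to compound for six hours; intended direction is loss of nuclei count meaning fewer cells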)
# In short: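 For this full-screen endpoint, MCF-7 cultures received eight compound dilutions for six hours. Well nuclei counts from Hoechst imaging were analyzed relative to DMSO.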
# [10] = CCTE_Shafer_MEA_acute_burst_number: CCTE's Neural Acute Assay for Single-Electrode Bursts, Shafer Lab (AID 2284013)
# In short: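 Burst totals were derived with adaptive spike detection (8x rms threshold) on filtered signals from rat cortical cultures; change relative to pre-treatment baseline after 40-min compound exposure (0.03-40 uM) was fitted in the negative direction against DMSO.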
# [11] = CCTE_Shafer_MEA_acute_burst_duration_mean: CCTE's Neural Acute Assay for Mean Burst Duration, Shafer Lab (AID 2284014);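 also: hits are decreases in mean burst duration relative to DMSO controls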
# In short: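 Acute exposure of mature rat cortical networks (DIV 13 or 15) grown on microelectrode arrays to 0.03-40 uM compound. Mean burst duration compared with the 40-min pre-dose baseline over a 40-min post-dose recording at 37 C.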
# [12] = biological target: Nucleoli Translocation, AR (gene 367) (UniProt P10275); assay: UPITT_HCI_U2OS_AR_TIF2_Nucleoli_Antagonist: University of Pittsburgh U2OS Androgen Receptor-Transcriptional Intermediary Factor 2 (AR-TIF2) Antagonism High Content Imaging Assay for Nucleoli Translocation (AID 2283997; active = hit-call score of the fitted dose curve at least 0.9, where 1 is the maximum)
# In short: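 An antagonist-mode imaging screen: engineered U2OS (AR-RFP, TIF2-GFP) exposed to 20 uM compound, 0.2% DMSO. Activity reflects nucleolar red fluorescence change relative to DHT baseline.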
# [13] = biological target: Nucleoli Translocation, AR (gene 367) (UniProt P10275); assay: UPITT_HCI_U2OS_AR_TIF2_Nucleoli_Agonist: University of Pittsburgh U2OS Androgen Receptor-Transcriptional Intermediary Factor 2 (AR-TIF2) Agonism High Content Imaging Assay for Nucleoli Translocation (AID 2283998; active = hit-call score of the fitted dose curve at least 0.9, where 1 is the maximum)
# In short: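 Red-tagged human androgen receptor co-expressed with GFP-tagged TIF2 serves as the binding reporter. Primary testing used 20 uM final (0.2% DMSO); follow-up dose response covered 0.195 to 50 uM final (0.5% DMSO).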
# [14] = biological target: Ratio of Nucleoli Translocation and Cytoplasm, AR (gene 367) (UniProt P10275); assay: UPITT_HCI_U2OS_AR_TIF2_Nucleoli_Cytoplasm_Ratio_Antagonist: University of Pittsburgh U2OS Androgen Receptor-Transcriptional Intermediary Factor 2 (AR-TIF2) Antagonism High Content Imaging Assay for Ratio of Nucleoli Translocation and Cytoplasm (AID 2283999; active = hit-call score of the fitted dose curve at least 0.9, where 1 is the maximum;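 also: antagonists lower the DHT-driven ratio of nucleolar to cytoplasmic red signal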)
# In short: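 This antagonist-mode endpoint tracks AR-RFP localisation, the nucleolus-to-cytoplasm intensity ratio, in TIF2-GFP-coexpressing U2OS cells. DMSO stays at or below 0.5%; testing spans 20 uM single-dose and 0.195–50 uM series, with DHT setting the activity baseline.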
# [15] = biological target: Ratio of Nucleoli Translocation and Cytoplasm, AR (gene 367) (UniProt P10275); assay: UPITT_HCI_U2OS_AR_TIF2_Nucleoli_Cytoplasm_Ratio_Agonist: University of Pittsburgh U2OS Androgen Receptor-Transcriptional Intermediary Factor 2 (AR-TIF2) Agonism High Content Imaging Assay for Ratio of Nucleoli Translocation and Cytoplasm (AID 2284000; active = hit-call score of the fitted dose curve at least 0.9, where 1 is the maximum;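 also: hits raise the red nucleolar to cytoplasm ratio above vehicle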)
# In short: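 Primary screen at 20 uM final (0.2% DMSO), then triplicate confirmation and dose-response from 0.195 to 50 uM final (0.5% DMSO). Cells: U2OS with AR-RFP and TIF2-GFP. Endpoint is the nucleoli/cytoplasm red-fluorescence ratio, gain-of-signal vs DMSO.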
# Nucleoli Translocation, AR (gene 367), sequence (P10275 whole entry, looked up): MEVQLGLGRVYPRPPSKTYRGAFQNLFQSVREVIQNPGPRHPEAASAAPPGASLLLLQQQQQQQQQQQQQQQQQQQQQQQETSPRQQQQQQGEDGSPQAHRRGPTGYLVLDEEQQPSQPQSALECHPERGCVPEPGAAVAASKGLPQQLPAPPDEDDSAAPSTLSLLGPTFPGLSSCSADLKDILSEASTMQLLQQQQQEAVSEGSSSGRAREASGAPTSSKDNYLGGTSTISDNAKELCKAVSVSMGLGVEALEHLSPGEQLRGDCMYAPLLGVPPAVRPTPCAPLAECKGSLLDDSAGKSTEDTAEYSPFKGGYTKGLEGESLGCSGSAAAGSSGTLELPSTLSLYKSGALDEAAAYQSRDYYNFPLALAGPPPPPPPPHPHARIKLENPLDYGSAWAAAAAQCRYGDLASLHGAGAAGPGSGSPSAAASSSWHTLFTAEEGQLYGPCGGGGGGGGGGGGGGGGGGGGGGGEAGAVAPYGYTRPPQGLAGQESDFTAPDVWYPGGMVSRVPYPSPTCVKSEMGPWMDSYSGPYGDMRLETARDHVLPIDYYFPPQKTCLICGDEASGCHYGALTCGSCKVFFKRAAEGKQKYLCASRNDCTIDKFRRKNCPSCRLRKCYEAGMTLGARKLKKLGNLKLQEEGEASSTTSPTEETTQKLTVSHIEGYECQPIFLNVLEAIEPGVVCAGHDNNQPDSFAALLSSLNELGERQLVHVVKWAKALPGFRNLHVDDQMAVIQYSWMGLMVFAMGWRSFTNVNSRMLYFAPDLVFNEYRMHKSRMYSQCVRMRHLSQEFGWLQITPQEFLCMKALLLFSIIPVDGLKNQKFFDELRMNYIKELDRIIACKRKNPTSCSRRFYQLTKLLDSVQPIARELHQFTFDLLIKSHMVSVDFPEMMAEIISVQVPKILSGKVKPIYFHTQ
# Ratio of Nucleoli Translocation and Cytoplasm, AR (gene 367), sequence (P10275 whole entry, looked up): as above
structure (smiles),measurement,setting,value
CCC(C)(C)c1ccc(O)c(C(C)(C)CC)c1,AC50,[1],46.1 µM (active)
same,AC50,[2],38 µM (active)
same,AC50,[3],78.2 µM (active)
same,outcome,[4],inactive
same,AC50,[5],4.73 µM (active)
same,AC50,[6],4.69 µM (active)
same,AC50,[7],42.1 µM (active)
same,outcome,[8],inactive
same,outcome,[9],inactive
same,AC50,[10],5.29 µM (active)
same,outcome,[11],inactive
CN(CCCC(=O)c1cccnc1)N=O,outcome,[12],inactive
same,outcome,[13],inactive
same,outcome,[14],inactive
same,outcome,[15],inactive
same,outcome,[7],inactive
same,outcome,[8],inactive
CCCCCCCCc1ccc(O)cc1,AC50,[1],57.1 µM (active)
same,outcome,[14],inactive
same,AC50,[2],50 µM (active)
same,AC50,[3],39.5 µM (active)
same,outcome,[4],inactive
same,AC50,[5],3 µM (active)
same,AC50,[6],3.15 µM (active)
same,outcome,[7],inactive
same,outcome,[8],inactive
same,outcome,[9],inactive
same,AC50,[10],2.53 µM (active)
same,outcome,[11],inactive
C=CCc1ccc(OC)cc1,outcome,[12],inactive
same,outcome,[14],inactive
same,outcome,[15],inactive
C[C@H]1O[C@@H](O[C@H]2[C@@H](O)C[C@H](O[C@H]3[C@@H](O)C[C@H](O[C@H]4CC[C@@]5(C)[C@H](CC[C@@H]6[C@@H]5CC[C@]5(C)[C@@H](C7=CC(=O)OC7)CC[C@]65O)C4)O[C@@H]3C)O[C@@H]2C)C[C@H](O)[C@@H]1O,AC50,[12],8.23 µM (active) and 5.95 µM (active)
same,outcome,[13],inactive
same,outcome,[14],inactive
same,outcome,[15],inactive
same,outcome,[7],inactive
same,outcome,[8],inactive
same,outcome,[9],inactive
Clc1ccc(COC(Cn2ccnc2)c2ccc(Cl)cc2Cl)cc1 (centres undefined),AC50,[12],10.1 µM (active)
same,AC50,[13],50 µM (active)
same,outcome,[14],inactive
same,AC50,[15],74.4 µM (active)
same,outcome,[7],inactive
same,outcome,[8],inactive
same,outcome,[9],inactive
COc1cc(-c2ccc(N)c(OC)c2)ccc1N,outcome,[2],inactive
same,outcome,[3],inactive
same,outcome,[7],inactive
same,outcome,[8],inactive
same,outcome,[9],inactive
CC(C)(OO)c1ccccc1,outcome,[5],inactive
same,outcome,[6],inactive
same,outcome,[7],inactive
same,outcome,[8],inactive
same,outcome,[9],inactive
same,outcome,[10],inactive
same,outcome,[11],inactive
CN(C)P(=O)(N(C)C)N(C)C,outcome,[7],inactive
same,outcome,[8],inactive
COc1ccccc1OC,outcome,[7],inactive
same,outcome,[8],inactive
CC(=O)c1cc(C(C)(C)C)cc2c1CCC2(C)C,outcome,[7],inactive
same,outcome,[8],inactive
Fc1ccc(C2(Cn3cncn3)OC2c2ccccc2Cl)cc1 (centres undefined),outcome,[7],inactive
same,outcome,[8],inactive
C1CCC(NC2CCCCC2)CC1,outcome,[7],inactive
same,outcome,[8],inactive
COP(=S)(OC)Oc1cc(Cl)c(Br)cc1Cl,outcome,[7],inactive
same,outcome,[8],inactive
O=Cc1cccc(Oc2ccccc2)c1,outcome,[7],inactive
same,outcome,[8],inactive
CC(C)(C)c1cc(O)ccc1O,outcome,[5],inactive
same,outcome,[6],inactive
same,outcome,[10],inactive
same,outcome,[11],inactive
CCN1CCC2(CC1)COc1cc3c(cc12)N(C(=O)c1ccc(-c2ccc(-c4nnc(C)o4)cc2C)cc1)CC3,AC50,[5],7.7 µM (active)
same,AC50,[6],7.7 µM (active)
same,AC50,[7],66.2 µM (active)
same,AC50,[8],60.3 µM (active)
same,outcome,[9],inactive
same,outcome,[10],inactive
same,outcome,[11],inactive
O=C(Cc1ccccc1)c1ccccc1,outcome,[7],inactive
same,outcome,[8],inactive
same,outcome,[9],inactive
ClCCBr,outcome,[7],inactive
same,outcome,[8],inactive
COC(=O)c1sccc1S(=O)(=O)NC(=O)Nc1nc(C)nc(OC)n1,outcome,[7],inactive
same,outcome,[8],inactive
Cc1cc(Cl)ccc1O[C@H](C)C(=O)O,outcome,[7],inactive
same,outcome,[8],inactive
Cn1sc(Cl)cc1=O,outcome,[7],inactive
same,outcome,[8],inactive
O=C(O)C(Cl)(Cl)Cl,outcome,[5],inactive
same,outcome,[6],inactive
same,outcome,[7],inactive
same,outcome,[8],inactive
same,outcome,[9],inactive
same,outcome,[10],inactive
same,outcome,[11],inactive
Cc1ccccc1N,outcome,[7],inactive
same,outcome,[8],inactive
CC(C)(c1ccccc1)c1ccc(O)c(C(C)(C)c2ccccc2)c1,outcome,[2],inactive
same,AC50,[3],50 µM (active)
same,AC50,[5],8.24 µM (active)
same,AC50,[6],8.32 µM (active)
same,outcome,[7],inactive
same,outcome,[8],inactive
same,outcome,[10],inactive
same,outcome,[11],inactive
COc1ccc(C=O)cc1OC,outcome,[7],inactive
same,outcome,[8],inactive
same,outcome,[9],inactive
COC(=O)Cc1ccccc1,outcome,[5],inactive
same,outcome,[6],inactive
same,outcome,[7],inactive
same,outcome,[8],inactive
same,outcome,[10],inactive
same,outcome,[11],inactive
CNC,outcome,[7],inactive
same,outcome,[8],inactive
COC[C@H](C)N(C(=O)CCl)c1c(C)csc1C,outcome,[7],inactive
same,outcome,[8],inactive
C=C(C)C#N,outcome,[7],inactive
same,outcome,[8],inactive
ClCC(Cl)CCl,outcome,[7],inactive
same,outcome,[8],inactive
CCC(=O)c1ccccc1,outcome,[7],inactive
same,outcome,[8],inactive
Cl/C=C/Cl,outcome,[7],inactive
same,outcome,[8],inactive
CCOP(=S)(OCC)SCSP(=S)(OCC)OCC,outcome,[5],inactive
same,outcome,[6],inactive
same,outcome,[7],inactive
same,outcome,[8],inactive
same,outcome,[10],inactive
same,outcome,[11],inactive
CC(=O)OC(c1ccccc1)C(Cl)(Cl)Cl (centres undefined),outcome,[5],inactive
same,outcome,[6],inactive
same,outcome,[7],inactive
same,outcome,[8],inactive
same,outcome,[9],inactive
same,outcome,[10],inactive
same,outcome,[11],inactive
O=C1CCCN1,outcome,[7],inactive
same,outcome,[8],inactive
CNC(=O)O/N=C/C(C)(C)S(C)=O (centres undefined),outcome,[7],inactive
same,outcome,[8],inactive
O=[N+]([O-])c1ccc2c3c(cccc13)CC2,outcome,[7],inactive
same,outcome,[8],inactive
BrCCBr,outcome,[7],inactive
same,outcome,[8],inactive
NC(=O)O,outcome,[7],inactive
same,outcome,[8],inactive
O=C(OC1CCCCC1)c1ccccc1C(=O)OC1CCCCC1,outcome,[7],inactive
same,outcome,[8],inactive
CCNc1nc(NC(C)(C)C)nc(SC)n1,outcome,[7],inactive
same,outcome,[8],inactive
